Laboratory results published in PubChem BioAssay (NCI).
Where “and” joins values, the source holds several entries; their conditions need not be identical. Equal values may be shown once. About 79,000 compounds went through this panel and 15% of them were active in at least one assay; those are over-represented in the sample as a whole. Calls of active or inactive are those of the source. Rule as the data show it: active = growth inhibition above about 70%; inactive = the rest.

Assays:
[1] = NCI Yeast Anticancer Drug Screen. Data for the rad50 strain (AID 155);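 also: 0% = growth of vehicle-only cultures of the same strain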; conditions: S. cerevisiae rad50 strain growth inhibition; at 50.0 µM; stronger effect = higher value
Outline: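 Vehicle-treated cultures provide the reference for the growth inhibition reported for compound-exposed, repair-deficient yeast.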

[2] = NCI Yeast Anticancer Drug Screen. Data for the mec2-1 strain (AID 157); conditions: S. cerevisiae mec2-1 strain, at 50.0 µM, stronger effect = higher value
Outline: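 Mutant yeast (mec2-1) grown with compound; growth inhibition relative to vehicle control reported.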

[3] = NCI Yeast Anticancer Drug Screen. Data for the sgs1 mgt1 strain (AID 161);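 also: 0% = growth of cultures given vehicle only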; conditions: S. cerevisiae sgs1 mgt1 strain, at 50.0 µM, stronger effect = higher value
Outline: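 Yeast cells carrying a defined DNA-repair defect were exposed to test compounds. Growth inhibition was measured relative to vehicle-treated controls.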

[4] = NCI Yeast Anticancer Drug Screen. Data for the cln2 rad14 strain (AID 165);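 also: 0% = growth equal to vehicle treated cultures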; conditions: S. cerevisiae cln2 rad14 strain, at 50.0 µM, stronger effect = higher value
Outline: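 Readout is yeast growth inhibition versus vehicle-treated controls, using a strain with cln2 and rad14 alterations exposed to compound.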

[5] = NCI Yeast Anticancer Drug Screen. Data for the bub3 strain (AID 167); conditions: S. cerevisiae bub3 mutant strain, at 50.0 µM, stronger effect = higher value
Outline: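 Mutant yeast screening strain plus compound; vehicle-treated cultures serve as the 0% inhibition reference.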

[6] = NCI Yeast Anticancer Drug Screen. Data for the mlh1 rad18 strain (AID 175); conditions: S. cerevisiae mlh1 rad18 strain growth inhibition; at 50.0 µM; stronger effect = higher value
Outline: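 Genetically defined yeast (DNA repair-deficient) exposed to compounds; growth inhibition determined relative to vehicle.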

Measured: growth inhibition

CCOP(=S)(OCC)N(C)C(=O)Oc1cccc(C(C)C)c1
inactive: [1] 0.95% | [2] -1.05% | [3] 8.95% | [4] -6.1% | [5] -20.4% | [6] 12.2%

CCCCC(CC)COP(OCC(CC)CCCC)OCC(CC)CCCC.[Br][Hg][Br] (centres undefined)
inactive: [1] 4.55% | [2] -3.1% | [3] -10.8% | [4] -8.25% | [5] -8.95% | [6] -6.4%

C/C=C/COC(=O)CO[N+](=O)[O-]
inactive: [1] 2% | [2] -4.25% | [3] -5.3% | [4] -12.8% | [5] -0.5% | [6] -0.15%

C/C=C/C1(CCCC)C(=O)NC(=O)NC1=O
inactive: [1] 9.8% | [2] 3.35% | [3] 4.15% | [4] 8.75% | [5] -2.6% | [6] -20.8%

NC(=O)C(CCN1CCCCC1)(c1ccccc1)c1ccccc1
inactive: [1] -9.6% | [2] -14.9% | [3] 5.65% | [4] -35.4% | [5] -8.8% | [6] -8.25%

CC(C)(C)C1=C(Br)C(OC(=O)C(F)(F)F)(C(C)(C)C)OP1(=O)c1ccccc1 (centres undefined)
inactive: [1] 1.55% | [2] 12.2% | [3] -22.9% | [4] 30.9% | [5] -10.3% | [6] -7.2%

CC[C@@]1(O)C(=O)OCc2c1cc1n(c2=O)Cc2c-1nc1ccccc1c2Cl
inactive: [3] 63.8% | [5] -6.7% | [6] 46.3%
active: [1] 94.9% | [2] 92% | [4] 81.8%

CC(=O)NC(Cc1ccc(N(CCCl)CCCl)cc1)C(=O)NC(CC(C)C)C(=O)O (centres undefined)
inactive: [1] 2.85% | [2] 22.6% | [3] -4.15% | [4] 5.75% | [5] 2.7% | [6] 21.7%

C=CCc1cc(C=C(C#N)C#N)cc(OC)c1O
inactive: [1] -0.15% | [2] -2.85% | [3] 10.7% | [4] 23.1% | [5] 9.05% | [6] 11.7%

NC(=O)C(F)(F)Cl
inactive: [1] 12.8% | [2] 7.1% | [3] -20.4% | [4] 12.3% | [5] -28.8% | [6] -19.2%

C#CCOC(C(=O)OC1CCN(C)CC1)(c1ccccc1)c1ccccc1
inactive: [1] -3.5% | [2] -11.8% | [3] -6.45% | [4] -36.9% | [5] 0.3% | [6] -1.95%

CC(C)NC(C)C(C)c1ccccc1 (centres undefined)
inactive: [1] 5.95% | [2] -3.15% | [3] 0.1% | [4] -11.9% | [5] -10.2% | [6] 11%

CC[n+]1c(C)n(-c2ccccc2)c(=O)c2ccccc21
inactive: [1] -0.3% | [2] -6.85% | [3] 4.75% | [4] 18.2% | [5] -10.9% | [6] 6.25%

COc1ccc(Cc2nccc3cc(OC)c(OC)cc23)cc1OC
inactive: [1] -4.15% and -16.3% | [2] -19.4% and -28% | [3] -6.9% and 11.4% | [4] -2.9% and -11.6% | [5] -11.7% and -7.9% | [6] -21.1% and -29.4%

CN(C)P(=S)(N(C)C)N1CCOCC1
inactive: [1] -7.6% | [2] -13.3% | [3] 6.55% | [4] -16.8% | [5] -28.3% | [6] -9%

COc1ccc2nc3ccccc3nc2c1 (tested in a mixture with another compound)
inactive: [1] 30.2% | [2] 35.2% | [3] 27.2% | [4] 19.6% | [5] 24.1% | [6] 30.8%

O=C(O)c1ccccc1N=Nc1ccc(N(CCCl)CCCl)cc1
inactive: [1] 21.6% and 13.4% | [2] 14.2% and -11.7% | [3] 3.7% and -2.9% | [4] 10.8% and 20.6% | [5] 16.7% and -4.5% | [6] 31.1% and 8.15%

COc1ccccc1CC(C)N (centres undefined)
inactive: [1] 1.35% | [2] -5.6% | [3] 8.3% | [4] 16% | [5] 16.1% | [6] 16.3%

N#CCCCCCBr
inactive: [1] 1.05% | [2] -19.1% | [3] 23% | [4] 10.8% | [5] 17.9% | [6] 19.4%

[Cr+3].[NH-]CC[NH-].[NH-]CC[NH-].[NH-]CC[NH-].[O-][Cl+3]([O-])([O-])O
inactive: [1] 19.2% | [2] 1.2% | [3] 1.05% | [4] -5.15% | [5] 1% | [6] -1.8%

CN1CC=C(c2cccn2C)CC1
inactive: [1] -24.2% | [2] -24.9% | [3] -6.45% | [4] 4.05% | [5] -10.4% | [6] -37.8%

CC(C)(C)NC(=O)CCl
inactive: [1] -9.6% | [2] -1.35% | [3] -6.1% | [4] -10.2% | [5] 7.45% | [6] -7.85%

CC12CCC3C(CCC4=CC(=O)CCC43C=O)C1CCC2Oc1ccccc1 (centres undefined)
inactive: [1] 20.7% | [2] -9.7% | [3] 25% | [4] 23.6% | [5] 12.4% | [6] 25.6%

CNC(C)C(O)c1ccccc1 (centres undefined)
inactive: [1] 15.3% and 4.1% | [2] -14.3% and -2.1% | [3] 7.45% and -21.6% | [4] 14.9% and 10.5% | [5] 10% and -5.85% | [6] 13.3% and 8.9%

C/C=C/C=C\C=C/C(O)CC(OP(=O)(O)O)C(C)(O)/C=C/C1CC=CC(=O)O1 (centres undefined)
inactive: [1] -9.75% | [2] -52% | [3] -20.4% | [4] 8.65% | [5] -3.35% | [6] -44.2%

O=C1SCCC1CO (centres undefined)
inactive: [1] -8.65% | [2] 3.9% | [3] -6.8% | [4] -3.15% | [5] -2.3% | [6] -8.45%

COC(=O)Cc1ccccc1
inactive: [1] -4.4% | [2] 15.1% | [3] -31.8% | [4] 5.9% | [5] -50.5% | [6] -19.5%

C=Cc1cc(OC)c2c(c1)c(=O)oc1c2cc(OC)c2c(O)ccc(C3OC(C(C)O)C(O)C3O)c21 (centres undefined)
active: [1] 88% | [2] 91.7% | [3] 89.1% | [4] 90.2% | [5] 90% | [6] 89.3%

CCN(CCCl)c1cc(CN(C)C)cc(NC(=O)c2cc(C(=O)Nc3cc(CN(C)C)cc(N(CC)CCCl)c3)n(C)n2)c1
inactive: [1] 60.2% | [2] -10.3% | [3] 27.9% | [4] 20% | [5] -3.3% | [6] 3.05%

CCCC(Br)C(=O)OCC (centres undefined)
inactive: [1] 13.6% | [2] 4.35% | [3] -8.1% | [4] 0.15% | [5] 0.25% | [6] 9.1%

CCSCCC(N)C(=O)O (centres undefined)
inactive: [1] 0.15% and -21.3% | [2] -13.9% and -15% | [3] -37.8% and -2% | [4] -70.4% and -32.9% | [5] -19.9% and 6.05% | [6] -13.2% and -28.6%

Cn1nc(-c2ccc(S(=O)(=O)F)cc2)s/c1=N/NC(=O)c1ccccc1
inactive: [1] 4% | [2] 2% | [3] 19.8% | [4] 23.4% | [5] 18.6% | [6] 3.65%

CC(C)CCC1(CC[N+](C)(C)C)C(=O)NC(=O)NC1=O
inactive: [1] 5.95% | [2] -9.85% | [3] 6.15% | [4] -29.2% | [5] 10.7% | [6] -7.05%

[Se]=P(N1CCCCC1)(N1CCCCC1)N1CCCCC1
inactive: [1] 21.6% | [2] 2.75% | [3] 6.4% | [4] 6.55% | [5] 11.4% | [6] 10.2%
